# Screening data: PubChem BioAssay, National Center for Advancing Translational Sciences (NCATS)
# IL-1B inflam inh: blocks inflammasome-driven IL-1 beta release. actives 4.7% (n = 360,000). activity change, % at 57.5 µM. THP-1 LPS/ATP IL-1B secretion, AlphaLISA, 16 h; stronger effect = lower value; in the data active means activity change below about -50%; inconclusive means mostly about -30% to -49%
#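 THP-1 cells pretreated 1 hr with compounds (up to 57.5 uM final), then stimulated with LPS (250 ng/mL final) plus ATP (1.25 mM final); secreted IL-1B measured by AlphaLISA after 16 hr, decreased signal indicating inhibition.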
# ELG1 repair inh: ELG1-dependent DNA repair inhibition; actives 2.3% (n = 330,000); Potency, µM (highest dose often 46.1 µM), without a hit: at the top dose activity change, negative = inhibition, usual class: inhibitors; HEK293T ELG1-luciferase reporter, luminescence, 16 h; DNA damage induced by 5-fluorouridine; further: potency means the concentration at half of the fitted maximal effect; nearly all actives have a fitted effect of over 55% in size
#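 Overnight (16 hr) co-exposure of 2,000 cells/well to 5-fluorouridine and compound at 37 °C preceded detection. Luciferase was quantified via ONE-Glo luminescence; loss of signal denotes inhibition.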
# RORgamma inh: blocks mouse ROR gamma transcriptional activity | P51450 | Drosophila S2 Gal4-RORgamma UAS-luciferase reporter, 20 h | Potency, µM (series often up to 53.6 µM), for the others: at the highest dose activity change, negative = inhibition, hits mostly inhibitors | actives 5.4% (n = 310,000) | AID 2551; further: potency means the concentration at half of the fitted maximal effect; nearly all actives have a fitted effect of over 60% in size
# Target sequence (P51450 whole entry, looked up, the tested form may be a part): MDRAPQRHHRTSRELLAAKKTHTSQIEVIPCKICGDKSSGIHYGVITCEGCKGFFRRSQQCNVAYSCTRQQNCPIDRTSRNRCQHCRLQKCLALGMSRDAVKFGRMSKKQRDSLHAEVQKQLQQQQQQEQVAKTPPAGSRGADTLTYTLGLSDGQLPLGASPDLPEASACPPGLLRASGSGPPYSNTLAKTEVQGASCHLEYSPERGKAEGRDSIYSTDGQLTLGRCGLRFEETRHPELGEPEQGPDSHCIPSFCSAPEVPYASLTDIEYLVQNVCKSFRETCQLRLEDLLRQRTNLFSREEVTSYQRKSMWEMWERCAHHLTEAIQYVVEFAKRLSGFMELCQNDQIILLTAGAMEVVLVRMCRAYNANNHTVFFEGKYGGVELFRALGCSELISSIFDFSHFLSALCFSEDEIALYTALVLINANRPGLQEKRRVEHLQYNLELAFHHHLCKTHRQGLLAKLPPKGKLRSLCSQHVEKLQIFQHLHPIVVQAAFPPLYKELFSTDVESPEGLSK
#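 Using a luciferase readout, inhibitors were identified by reduced reporter activity in Drosophila cells coexpressing a copper-inducible Gal4–ROR gamma fusion and UAS-driven Photinus luciferase, incubated 20 hr after 700 uM copper sulfate.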
# TDP1 cell noCPT: qHTS for Inhibitors of human tyrosyl-DNA phosphodiesterase 1 (TDP1): qHTS in cells in absence of CPT. DT40 Tdp1-/- hTDP1 cells, no CPT, ATP luminescence, 48 h. Potency, µM (doses to about 46.2 µM), without a hit: at the highest dose activity change, negative = growth inhibition, usual class: inhibitors. actives 15% (n = 420,000); further: potency means the concentration at half of the fitted maximal effect; nearly all actives have a fitted effect of over 55% in size
#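 Chicken DT40 Tdp1-/- cells complemented with human TDP1, screened without camptothecin (DMSO vehicle only), 400 cells/well. Compounds pin-transferred, cells incubated at 37 °C for at least 48 hr. Growth read as ATP-dependent luminescence (CellTiter-Glo, 30 min at RT).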
# DT40 TDP1 CPT: DT40-hTDP1 cell growth loss with CPT; Potency, µM (titrated, usually from 46.2 µM), without a hit: at the top dose activity change, negative = growth inhibition, hits mostly inhibitors; chicken DT40 Tdp1-/-;hTDP1 cells + 20 nM CPT, ATP luminescence, 48 h; actives 12% (n = 420,000); AID 686979; further: potency means the concentration at half of the fitted maximal effect; nearly all actives have a fitted effect of over 55% in size
#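 Chicken DT40 Tdp1-/- cells complemented with human TDP1, 400 cells/well, exposed to compounds plus 20 nM camptothecin for at least 48 h at 37 C; viability read as ATP content by CellTiter-Glo luminescence.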
# VP16 counter: Gal4-VP16 reporter inhibition counter-screen | Drosophila S2 Gal4-VP16 UAS-luciferase, luminescence, 20 h | Potency, µM (doses to about 53.6 µM), inactives show top-dose activity, negative = inhibition, hits mostly inhibitors | actives 3.5% (n = 310,000) | AID 2546;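 further: Gal4-VP16 expression switched on by copper sulfate through the metallothionein promoter; potency means the concentration at half of the fitted maximal effect; nearly all actives have a fitted effect of over 50% in size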
# Numbers without * were called inactive; u = inconclusive; x = no result given; [ ] = dose if it differs, or a comment. This is a sample that favours compounds with a hit; in the whole collection about 21% have one here. Unless noted, the call rests on the fitted dose curve; in most records, active means well fitted curve in the direction sought with a large enough effect; inconclusive means small, poorly fitted or top-dose-only effect, or another doubt; inactive means no such curve, though single readings can be large; an effect the other way counts as inactive or inconclusive. On the % scale 0 is the no-effect control and ±100 the full control effect.
SMILES,IL-1B inflam inh,ELG1 repair inh,RORgamma inh,TDP1 cell noCPT,DT40 TDP1 CPT,VP16 counter
Cc1cccc(NC(=O)c2cc(NC(=O)c3ccco3)ccc2Cl)n1,0,12µM*,39%,-29%,-15%,0%
COc1cc2c(cc1OC)CN(C(=O)CC1CC3CCC1C3)CC2 (stereo not drawn),29,-4%,13%,u,u,5%
CCn1c(=O)n(-c2ccc3c(c2)OCO3)c2nc(-c3cc(OC)ccc3OC)nc(C(N)=O)c21,x,x,x,-16%,11%,x
CCCSc1ncc(Cl)c(C(=O)N(Cc2cccc(Cl)c2)C2CCS(=O)(=O)C2)n1 (stereo not drawn),x,x,x,16µM*,23µM*,x
COc1cc2c(cc1OC)n(CC(=O)Nc1ccc(C)cc1C)c(=O)n1nc(-c3ccccc3)nc21,x,x,x,6%,8%,x
CN1CCN(C(=O)c2ccc3c(c2)N(Cc2ccc(F)cc2)C(=O)c2ccccc2S3(=O)=O)CC1,x,x,x,-28%,-15%,x
COC(=O)Cc1ccc(NC(=S)N2CCN(C)CC2)cc1,0,0%,u,u,1%,-6%[10 µM]
COc1ccccc1CNC(=O)CCC1N=C2c3ccccc3N=C(SCC(=O)NCCc3ccccc3)N2C1=O (stereo not drawn),x,x,x,-28%,-25%,x
COc1cccc(C(O)c2ncc(-c3cccc4ccccc34)[nH]2)c1 (stereo not drawn),-8,x,x,9.2µM*,16µM*,x
COC(=O)Cc1cc(=O)[nH]c(/N=C(\N)Nc2ccc(C)cc2)n1,13,10%,10%,-8%,-2%,1%
CCOCCCNC(=S)NCCCNc1nc2ccc(C)cc2cc1C#N,x,-6%,6.3µM*,x,x,-2%[10 µM]
CCCCNS(=O)(=O)c1ccc2nc(SCC(=O)c3ccccc3OC)[nH]c2c1,u,21µM*,1%,u,10µM*,-5%
Cc1cccc(C)c1NC(=O)c1sc(Cl)nc1C,-1,-9%,5%,-15%,-19%,0%
COc1ccc(CNC(=O)c2cc(-c3ccncc3)nc3c(C)cc(C)cc23)cc1OC,-23,23µM*,u,u,u,u
Cn1nc(-c2ccc3c(c2)OCCO3)c2ccccc2c1=O,37,u,-1%,21µM*,u,u
O=C(CSCc1ccc(Cl)cc1)Nc1cc([N+](=O)[O-])ccc1O,u,9%,u,18µM*,u,u
S=c1nccc(-c2cccs2)[nH]1,39,-2%,4µM*,u,u,7.9µM*
COc1c(F)c(F)c(C(=O)Nc2ccc(N3CCN(C(C)=O)CC3)c(Cl)c2)c(F)c1F,-4,23µM*,18%,u,u,-22%
CCc1ccc(CNC(=O)c2cnc3sc(N4CCCCC4)nn3c2=O)cc1,x,x,x,-16%,-21%,x
CNC(=O)C[C@H]1C(=O)N(c2ccc(OC)cc2)C[C@@H]1CSC,-1,x,x,2%,-1%,x
Cn1cccc1/C=N/NC(=O)c1ccccn1,-21,u,-4%,u,u,1%
Nc1c(C(=O)Nc2ccc(F)cc2)sc2nc(-c3ccco3)ccc12,-4,u,-2%,u,u,-6%
CC(=O)[C@@]1(O)CC[C@H]2[C@@H]3CCC4=CC(=O)CC[C@]4(C)[C@H]3[C@@H](O)C[C@@]21C,-12,21%,-8%,-16%,-18%,2%
CCOc1cc(C(=O)OCc2cc(=O)n3nc(CC)sc3n2)cc(OCC)c1OCC,x,x,x,u,18µM*,x
COC(=O)c1cccc(S(=O)(=O)N(Cc2ccco2)Cc2cc3cc(OC)ccc3[nH]c2=O)c1,-4,15µM*,4%,u,29µM*,-24%
SMILES,IL-1B inflam inh,ELG1 repair inh,RORgamma inh,TDP1 cell noCPT,DT40 TDP1 CPT,VP16 counter
F[B-](F)(F)c1cncc2ccccc12,-1,x,x,-14%,0%,x
CCOc1cc2[nH]c(=S)n(CCN3CCCCC3CC)c(=O)c2cc1OCC (stereo not drawn),-24,-3%,-44%,16µM*,u,-14%
COc1cccc(C(C)(O)c2nc(-c3cccc(C(C)C)c3)cs2)c1 (stereo not drawn),-83*,x,x,23µM*,u,x
Cc1ccc(C(=O)NCC(C)NC(=O)c2ccc(C)c(C)c2)cc1C (stereo not drawn),-26,x,x,26µM*,u,x
COc1cc(OC)cc(C(=O)NNC(=O)c2cc(S(=O)(=O)N3CCOCC3)ccc2F)c1,11,-1%,x,4%,4%,x
CCCc1nc2c3ccccc3ccn2c1Cc1ccc(OC)cc1C,-12,x,x,u,18µM*,x
CCc1ccccc1NC(=O)Cn1nnc(-c2cccnc2)n1,11,-4%,u,-13%,-6%,5%
CCN(c1ccccc1)S(=O)(=O)c1cc(C(=O)NCC(c2ccc(OC)cc2)N(C)C)ccc1C (stereo not drawn),-74*,x,x,16µM*,u,x
CCCCCCCCCCCCC/C=C/[C@@H](O)[C@H](CO)NC(=O)CCCCC,x,x,4%,x,x,-10%
CCN(CC)S(=O)(=O)c1ccc2c(c1)[nH]c(=S)n2CC,0,u,6.3µM*,-28%,-11%,-23%
COc1cc2nc(CN(C)Cc3ccc(SC)cc3)[nH]c(=O)c2cc1OC,48,-14%,11%,-10%,-14%,2%
